Experimental data as given in the supplement of paper PMC12808144.

What was measured:
Mel-DCC-11 = test: cell viability relative to DMSO control (fraction of DMSO control); higher = less cytotoxic, active = 0.5 or less; details: 1 µM; 120 h
How it was run: (§1)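 A library of 315 approved anti-cancer drugs (TargetMol) was acoustically pre-spotted into 384-well plates and tested at 1 µM in duplicate for 120 h. Cells were added in 40 µl per well: NHEM-hTERT immortalized melanocytes at 2500/well, and patient-derived Mel-DCC-11 and its resistant subline Mel-DCC-11-R at 1500/well. The subline was tested both alone and with 8 µM of its selecting drug. Viability was read by ATPlite 1step luminescence, normalised to DMSO controls and averaged over duplicates.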

NHEM-hTERT = test: as above; details: 1 µM; 120 h
How it was run: as §1

Mel-DCC-11-R = test: cell viability relative to DMSO control (fraction of DMSO control); higher = less cytotoxic, active = 0.8 or less; details: 1 µM, 120 h
How it was run: as §1

SMILES | cell viability (Mel-DCC-11) | cell viability (NHEM-hTERT) | cell viability (Mel-DCC-11-R; vemurafenib co-treatment 0 µM) | cell viability (Mel-DCC-11-R; vemurafenib co-treatment 8 µM)
C#Cc1cccc(Nc2ncnc3cc(OCCOC)c(OCCOC)cc23)c1 [Erlotinib] | 1.26 (inactive) | 1.02 (inactive) |  | 
CCc1cnn2c(NCc3ccc[n+]([O-])c3)cc(N3CCCC[C@H]3CCO)nc12 [Dinaciclib] | 0.0557 (active) | 0.212 (active) |  | 
O=c1[nH]c(=O)n(C2CCCO2)cc1F (stereo not drawn) [Tegafur] | 0.785 (inactive) | 0.922 (inactive) |  | 
CCN1CCN(Cc2ccc(Nc3ncc(F)c(-c4cc(F)c5nc(C)n(C(C)C)c5c4)n3)nc2)CC1.CS(=O)(=O)O [abemaciclib mesylate] | 0.731 (inactive) | 0.896 (inactive) |  | 
CO[C@H]1C(=O)[C@]2(C)[C@@H](OC)C[C@H]3OC[C@@]3(OC(C)=O)[C@H]2[C@H](OC(=O)c2ccccc2)[C@]2(O)C[C@H](OC(=O)[C@H](O)[C@@H](NC(=O)OC(C)(C)C)c3ccccc3)C(C)=C1C2(C)C [Cabazitaxel] | 0.81 (inactive) | 0.692 (inactive) |  | 
COc1cc(N2CCC(N3CCN(C)CC3)CC2)ccc1Nc1ncc(Cl)c(Nc2ccccc2P(C)(C)=O)n1 [Brigatinib] | 0.988 (inactive) | 0.91 (inactive) | 1.08 (inactive) | 0.867 (inactive)
CCN(CC)CCNC(=O)c1c(C)[nH]c(/C=C2\C(=O)Nc3ccc(F)cc32)c1C.C[C@@H](CC(=O)O)C(=O)O [Sunitinib Malate] | 0.864 (inactive) | 1.03 (inactive) |  | 
CC[C@@H]1C(=O)N(C)c2cnc(Nc3ccc(C(=O)N[C@H]4CC[C@H](N5CCN(CC6CC6)CC5)CC4)cc3OC)nc2N1C(C)C [Volasertib] | 0.752 (inactive) | 0.872 (inactive) |  | 
